Compound activity deposited in PubChem BioAssay by several laboratories.
Sampled rows, rich in hits. Any-hit rate of the full collection: about 1.4%.
HSV replic up: HSV replication enhancement; HSV replication augmentation in cells, fold increase; maximum fold increase; 220,000 compounds, 0.005% hits; in the data active = maximum fold increase above about 1.5; inconclusive = no clear call, values can overlap the other calls; tested in PC3 cells
Cardio protect: myocardial damage modulation in H9c2 cells | 360,000 compounds, 0.63% hits | protection from H2O2 cell death, % at 20 µM | H9c2 cardiomyocytes, H2O2 injury protection, ATPLite, 2 h;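 active = compounds giving at least 50% protection of heart cells from peroxide-induced death in the single-dose screen, raw or plate-pattern-corrected value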;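 also: 0% = DMSO wells with peroxide and 100% = DMSO wells without peroxide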
V-ATPase pH: regulators of yeast V-ATPase proton transport; S. cerevisiae, pHLuorin cytosolic pH fluorescence; AID 504577; 350,000 compounds, 0.37% hits; response, % at 10 µM; in the data active = response mostly above about 7.3%, no sharp cut-off; inactive = mostly below about 5.4%; also: actives read high
p-CIP stab down: lowers stability of the mouse p/CIP coactivator protein; Q05BA5; F442A p/CIP-EGFP cells, EGFP fluorescence, 16 h; decrease of EGFP signal, % at 10 µM; 290,000 compounds, 0.01% hits; AID 1984;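 active = EGFP signal decrease of at least 30% at 10 µM or well 3 SD below plate mean, unless failing retest; inactive = the rest, including hits failing retest or dose response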
Yeast superoxide: caloric restriction mimetics inhibiting age-related superoxide in yeast; S. cerevisiae aged cells, superoxide DHE fluorescence; active compounds read low; superoxide response (% of plate mean), % at 10 µM; 330,000 compounds, 0.18% hits; AID 2690;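 active = superoxide response under a set limit, about three screen SD below normal, cut at about 65% in these data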;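 also: yeast aged for seven days with compound at 30 °C before DHE staining; 100% = average MFI of all compound-treated wells on the plate with controls excluded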
MIN6 prolif: inducers of beta-cell replication in MIN6 cells | MIN6 cells proliferation, ATPlite luminescence, 48 h; cells starved in 0.2% serum; 100% = growth in 10% serum | proliferation, % at 10 µM | 330,000 compounds, 0.29% hits | AID 2380;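 active = compounds whose signal lies at least 3.5 SD above the mean of all wells on their plate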;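 also: 0% = DMSO-treated cells in low-serum medium and 100% = 10% serum control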
Active calls of the source: *; i = inactive; u = inconclusive; x = no result shown.

SMILES	HSV replic up	Cardio protect	V-ATPase pH	p-CIP stab down	Yeast superoxide	MIN6 prolif
Cc1ccc(C(=O)NCCOc2cccc3cccnc23)cc1Cl	i	-2.2	6.5	2.3	91.1	-0.5
O=S(=O)(NCc1ccccc1)c1ccc(-n2cccn2)cc1	x	-5.5	-0.6	-5.0	83.7	1.2
Cn1c(=O)n(CCc2ccccc2)c(=O)c2c1nc1n2CCCN1CCc1ccccc1	i	106.2*	-2.3	2.3	103.7	-3.2
O=C(Nc1cc(S(=O)(=O)N2CCOCC2)ccc1N1CCCCC1)c1cc(-c2ccccn2)nc2ccccc12	i	64.0*	-0.9	-0.6	90.5	-2.7
O=C1c2ccccc2NC(c2ccc([N+](=O)[O-])cc2)N1O (configuration not stated)	i	62.0*	-0.5	-10.0	93.3	-0.3
Cc1cc(C)c(S(=O)(=O)N2CCCCC2)c(C)c1N(C)S(=O)(=O)c1ccc(Cl)cc1	i	-7.4	-1.7	3.0	110.8	0.0
CN(C)CCNC(=O)COc1cccc2c1OC(C)(C)C2	i	5.3	-1.7	6.9	94.0	0.9
CCC(C)(C)n1nnnc1C(c1cccnc1)N1CCN(c2cccc(C(F)(F)F)c2)CC1 (configuration not stated)	i	-8.6	0.9	-17.3	87.9	-3.4
O=C(COc1ccccc1[N+](=O)[O-])Nc1ccc(N2CCN(C(=O)c3cccs3)CC2)cc1	i	65.9*	-2.0	-18.8	105.2	-4.1
Cc1ccc(NC(=O)NC2=N/C(=C(/C#N)C(=O)N3CCCC3)c3ccccc32)cc1	i	70.0*	-0.8	-26.7	104.6	2.8
COc1ccccc1NC(=O)COc1ccc(/C=N/n2cnnc2)cc1OC	i	29.2	2.0	4.6	88.8	-3.8
CCN(C[C@H]1N[C@@](CC)(C(=O)OC)[C@H]2C(=O)N(Cc3ccccc3)C(=O)[C@@H]12)S(=O)(=O)c1ccc(F)cc1	x	58.9*	-1.8	x	96.4	-2.3
O=c1c2[nH]cnc2n(-c2cccc(Br)c2)c(=O)n1Cc1ccccc1	x	-5.4	-2.9	-12.8	93.2	-2.7
COc1ccc(-c2cc(C)nc3c(-c4ccccc4)cnn23)cc1	i	-25.7	99.6*	2.8	x	x
CCOC(=O)C1CN(S(=O)(=O)c2ccc(Cl)cc2)c2cc(S(=O)(=O)CC)ccc2O1 (configuration not stated)	i	9.7	-0.6	-11.9	100.9	-2.0
CCOc1cc(Br)c(Br)c(C=Nc2ccc(NC(C)=O)cc2)c1O	i	93.9*	-1.1	0.5	103.3	-4.5
CCCCn1c(=O)[nH]c(=O)c2c1nc(-c1cc(Br)c(OCC)c(OC)c1)n2C	x	-6.1	2.4	-1.1	112.3	0.2
COc1cc(C(=O)NCC(c2ccccc2)N(C)C)ccc1OCc1c(C)noc1C (configuration not stated)	x	6.3	-1.7	x	90.6	-2.6
C=CCn1c(O)c(N=NC(=S)Nc2cccc(OC)c2)c2ccccc21	i	38.6	0.2	-5.7	90.5	-5.3
CCOc1ccc(-n2cc(-c3ccccc3)c3c(=S)nc[nH]c32)cc1	x	52.3*	-2.5	-3.1	131.8	-7.7
CCOC(=O)C1=C(C)NC(C)=C(C(=O)OCC)C1C(=O)OCC(=O)N(CC)C1CCS(=O)(=O)C1 (configuration not stated)	i	-1.9	-0.1	-3.8	87.3	4.3
O=C(Cn1[nH]c(=O)c2ccccc2c1=O)OCC(=O)N1CCc2ccccc2C1	i	90.0*	-3.2	-4.4	99.0	-0.6
CC(C)(C)OC(=O)C[C@H]1C/C=C\C[C@H](CC(=O)N[C@H](CO)Cc2ccccc2)C(=O)N[C@H](Cc2ccccc2)COC1=O	x	57.9*	3.4	x	102.2	-0.5
CCCCCCNC(=O)O[C@H]1Cn2c(=O)ccc(=O)n2[C@@H]2CN(S(=O)(=O)c3ccc(C)cc3)C[C@]12O	x	-9.0	1.0	x	x	x
CCCn1nc(C(=O)Nc2cc(OCC)c(N3CCOCC3)cc2OCC)c2ccccc2c1=O	x	56.3*	3.5	x	x	x
SMILES	HSV replic up	Cardio protect	V-ATPase pH	p-CIP stab down	Yeast superoxide	MIN6 prolif
C=CC[C@@H](CC(=O)NCCO)C(=O)NC[C@H](OC(=O)[C@@H](CC=C)Cc1ccc(F)cc1)c1ccccc1	x	70.1*	-2.8	x	109.5	1.6
Cc1ccccc1Nc1nnc(SCC(=O)N(C)C2CCS(=O)(=O)C2)s1 (configuration not stated)	i	3.0	15.8*	1.3	86.4	0.0
Cc1ccc(-c2nc3c(c(SCC(=O)N4CCOCC4)n2)Cc2c(CO)cnc(C)c2O3)cc1	x	36.1	1.7	3.6	91.4	-2.6
COC(=O)[C@H](Cc1ccccc1)NS(=O)(=O)c1ccc(F)cc1Br	x	2.5	1.9	x	x	x
COc1ccccc1OCC(=O)N/N=C/c1cccc2cccnc12	x	65.1*	0.3	1.1	110.4	-1.2
COc1ccc(-n2c(SCC(=O)NCC3CCCO3)nc3ccccc3c2=O)cc1Cl (configuration not stated)	x	10.5	-0.8	x	x	x
CCn1cc(CNC(=O)c2cc(Cl)ccc2OC)c(C)n1	i	0.6	-1.3	-10.0	94.1	4.5
Cc1ccc(-c2ccc3c(c2)O[C@H](CN(C)C(=O)Nc2ccc(C(F)(F)F)cc2)[C@H](C)CN([C@H](C)CO)S3(=O)=O)cc1	x	-3.4	x	x	x	x
CCC(=O)N1CCN(c2ccccc2NC(=O)COc2cc(C)ccc2C(C)C)CC1	i	54.9*	-0.7	0.4	98.6	-1.9
CCCNC(=O)c1ccc2c(=O)c(O)c(-c3ccc(F)cc3)[nH]c2c1	i	57.1*	-2.9	5.7	91.1	0.5
O=C(N/N=C/c1c(O)ccc2ccccc12)C(=O)N1CCCC1	x	52.2*	-0.2	x	x	x
O=C(CSc1nc(Nc2ccccc2)nc(N2CCOCC2)n1)NC1CCCCC1	x	-1.1	-3.1	-11.1	99.1	-2.4
CCC1CN(S(=O)(=O)c2ccc3c(c2)NC(=O)CC(=O)N3)c2cc(Cl)ccc2O1 (configuration not stated)	x	65.5*	-2.4	2.0	89.9	-5.4
CCC1(C)N=C(N)Nc2nc3cc(C)c(C)cc3n21 (configuration not stated)	i	4.0	-3.1	-15.8	63.8*	1.1
COc1ccc(Cl)cc1C(Nc1cccnc1)c1ccc2cccnc2c1O (configuration not stated)	i	45.2	-1.1	-9.3	115.4	-5.0
O=C(NCc1cccs1)C1CCC(=O)N(Cc2cccc(C(F)(F)F)c2)C1 (configuration not stated)	x	3.1	0.4	-0.4	96.7	-2.4
O=C(C[C@H]1C/C=C\C[C@H](Cc2ccc(F)cc2)C(=O)O[C@@H](c2ccccc2)CNC1=O)N[C@H](CO)Cc1ccccc1	x	18.2	-3.0	x	82.4	-3.7
CCOC(=O)c1c(N2C(=O)Nc3cc(Cl)c(Cl)cc3N2O)sc2c1CCCCC2	i	-33.2	7.1	-0.4	101.8	-6.8
CCOC(=O)C1=C(C)NC(C)=C(C(=O)OCC)C1C(=O)OCC(=O)N1CCC(C)CC1	i	4.2	0.9	-13.0	92.2	-4.6
COc1ccc(CNC(=O)c2cccc(NC3=NC4CS(=O)(=O)CC4S3)c2)cc1 (configuration not stated)	x	5.0	18.7*	2.7	110.9	0.5
COC(=O)CCC(=O)c1ccn(S(=O)(=O)c2ccccc2)c1	x	1.9	-3.3	-3.0	89.1	0.4
